# In PubChem BioAssay AID1626 (SRMLSC, 2009):
# The campaign covered roughly 220,000 compounds. About 2,000 (0.91%) were called active. Not shown: some 2% with an inconclusive outcome. The list is a sample of the results. Potency and affinity values are given separately. A number with no mark means an inactive call. No stated cut-off is given here; in the data, inconclusive means inhibition above about 80% without an active follow-up result; inactive means below that; test concentration not stated here.
# Assay: M. tuberculosis H37Rv growth inhibitors, H37Rv strain (AID 1626);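 further: bacteria incubated seven days before Alamar blue readout; 0% = bacteria only wells and 100% = bacteria with antibiotic wells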
# Conditions: hits give high values, concentration not given here
row,Compound,inhibition [%]
1,O=C1NC(c2ccccc2)=NC1(NS(=O)(=O)c1ccc(Cl)cc1)C(F)(F)F (stereo unspecified),7.08
2,O=C(c1coc2ccc(O)c(CN3CCOCC3)c12)C1CC1,4.13
3,O=C(c1cccs1)c1coc2ccc(O)cc12,51
4,COc1ccc(OC)c(C(=O)c2coc3ccc(O)cc23)c1,-1.33
5,O=C(c1ccc(Cl)cc1)c1coc2ccc(O)cc12,-6.06
6,CN1CC(=O)N(CC(=O)Nc2ccc(F)cc2)c2ccccc2C1=O,-5.02
7,COc1ccc(C(=O)Nn2c(CCC(=O)O)ccc2-c2ccc(C)cc2)cc1OC,-3.08
8,Cc1cccc(N2CCN(C(=O)N3CCOCC3)CC2)c1C,-3.5
9,Cc1nn(C)c(C(=O)NNC(=S)NC2CCCCC2)c1Br,10.2
10,Cc1ccc(NC(=O)COC(=O)CCNS(=O)(=O)c2ccc(C)c(C)c2)cc1,-0.05
11,CCN(CC)c1ccc(/C=C(/C#N)c2nc3ccc(C)cc3[nH]2)c(OC(C)C)c1,16.2
12,CCCOc1cc(N(CC)CC)ccc1/C=C(/C#N)c1nc2ccc(C)cc2[nH]1,61.6
13,FC(F)(F)c1ccc(CN2C[C@@H]3C(c4ccccc4)C4(c5cccnc5)CC3(C4)[C@H]2c2ccccc2)cc1 (stereo partly specified),20.3
14,COc1ccccc1S(=O)(=O)CC(O)COc1ccc(C#N)cc1 (stereo unspecified),-1.05
15,Cc1nccn1CC(=O)N/N=C/c1c[nH]c2ccccc12,3.79
16,COC(=O)c1ccc(OC(=O)CCN2c3ccccc3Sc3ccccc32)cc1,1.13
17,O=C(CCN1c2ccccc2Sc2ccccc21)Oc1ccccc1,22.8
18,CSCCC(NC(=O)c1ccccc1)c1nc(-c2ccccc2)no1 (stereo unspecified),2.56
19,CCOc1cc(Br)ccc1S(=O)(=O)N1CCC(C(N)=O)CC1,-1.13
20,CCOC(=O)c1ccc(N=Nc2c(C)c(C#N)c(O)[nH]c2=O)cc1,86.6
21,Cc1cccc(N=Nc2c(C)c(C#N)c(O)[nH]c2=O)c1,-1.05
22,Cc1ccc(C)c2[nH]c(=O)c(CN(CC3CCCO3)C(=S)NCc3ccco3)cc12 (stereo unspecified),1.36

row,Compound,inhibition [%]
1,c1ccc(COc2ccc(CNn3cnnc3)cc2)cc1,-2.39
2,COc1cccc(-c2nc(Oc3cccc(C)c3C)c3ccccc3n2)c1O,-7.68
3,Cc1nc(SCC(=O)NCc2ccccc2)c2oc3ccccc3c2n1,-1.12
4,CCOC(=O)N1C2=NC(C(=O)OC)=C(C(=O)OC)[C@@H]3N(Cc4ccccc4)c4ccccc4[C@]23C[C@H]1C(=O)OC,-6.13
5,Cc1ccc(-n2cnnn2)cc1Cl,-4.47
6,CN1CCN(c2ccc(C(=O)c3ccc(F)cc3)cc2)CC1,1.19
7,Cc1ccc(C(=O)c2cn(-c3ccc(F)c(Cl)c3)nn2)cc1,0.59
8,O=C(c1cn(-c2ccc(Cl)c(Cl)c2)nn1)C1CC1,12.8
9,Cc1c(-n2c(O)c(C3=c4ccccc4=NC3=O)sc2=O)c(=O)n(-c2ccccc2)n1C,1.59
10,N/C(=N\OC(=O)c1cc(Cl)ccc1Cl)c1ccncc1,-3.7
11,CS(=O)(=O)N(Cc1ccc(Cl)cc1)c1ccc(C(=O)N/N=C/c2cc3ccccc3nc2Cl)cc1,-6.17
12,Cc1ccc(-n2nnnc2SCC(=O)Nc2sccc2C#N)cc1,0.42
13,O=C(CN1C(=O)CCC1=O)NCC12CC3CC(CC(C3)C1)C2,0.8
14,Cc1ccc(N/C=C(\C#N)c2ccc(OCCCF)cc2)cc1,7.98
15,CCNC(=O)c1c(C)nc2ccccn12,-9.74
16,Cc1nn(Cc2ccccc2Cl)c2sc(C(=O)NC(C)(C)C)cc12,7.48
17,Cc1nc2ccccn2c1C(=O)N/N=C/c1ccc2c(c1)OCO2,1.58
18,Cc1nc2ccccn2c1C(=O)NCc1cccnc1,-10.5
19,CC(C)(C)c1ccc(C(=O)OCCNC(=O)c2c(Cl)nc3ccccn23)cc1,-10.6
20,CCC(CC)NC(=O)c1cc2c(C)nn(Cc3ccccc3Cl)c2s1,-6.17
21,COc1ccc(NC(=O)c2c(Cl)nc3ccccn23)cc1,-0.46
22,O=C(NCc1ccc2c(c1)OCO2)c1cnc2ccccn2c1=O,-8.83

row,Compound,inhibition [%]
1,COCCn1c(=O)[nH]c2cc(C(=O)NCC3CCCO3)ccc2c1=O (stereo unspecified),-10.7
2,COc1cc(C2NC(=O)NC(C)=C2C(C)=O)ccc1O (stereo unspecified),5.67
3,COC(=O)c1ccccc1NC(=O)NCc1cccnc1,2.42
4,CCCC(C)C(=O)Nc1ccc(Cl)cc1Cl (stereo unspecified),-6.12
5,Cc1ccc(NC(=O)CC(=O)NCCN2CCOCC2)cc1,-6.87
6,CC(=O)c1ccc(OC(C)C)c(CSC(=N)N)c1,-9.08
7,COc1ccccc1NS(=O)(=O)c1cccc(NC(=S)NCCN2CCOCC2)c1,-2.29
8,c1ccc2c(Nc3ccc4c(c3)OCCO4)c3c(nc2c1)CCC3,21.9
9,Cc1ccc2nc3c(c(Nc4ccc5c(c4)OCCO5)c2c1)CCC3,59.8
10,N#Cc1c(SCC(N)=O)nsc1SCc1ccc(Cl)cc1,-0.48
11,CSc1snc(SCC(N)=O)c1C#N,-4.47
12,C/C=C/C(=O)OCC(=O)Nc1cccc(Br)c1,-3.94
13,COc1ccc(NC(=O)C(C)Sc2nnc3c4c(nc(-c5ccc(OC)cc5)n23)CC(C)(C)OC4)cc1 (stereo unspecified),4.37
14,CC(C)CNC(=S)N1CCN(Cc2ccc3c(c2)OCO3)CC1,-8.68
15,CCC1C(=O)N=C(SCC(=O)Nc2ccccc2)NC1=O (stereo unspecified),-8
16,CCC(=O)Nc1ccc(NC(=O)c2cc3ccccc3o2)cc1,8.98
17,Cc1ccc(NC(=O)c2cc3c(s2)CCCC3)cc1,-5.85
18,CCOC(=O)c1ccc(NC(=O)CNC(=O)c2ccccc2)cc1,0.26
19,CCC1C(=O)N=C(SCC(=O)Nc2ccc(C(=O)OC)cc2)NC1=O (stereo unspecified),8.73
20,COc1ccccc1NC(=O)c1ccc(NC(=O)c2cc3c(s2)CCC3)cc1,0.63
21,COc1ccc(NC(=O)c2cc3ccccc3o2)cc1,8.56
22,CCOC(=O)c1ccc(NC(=O)Nc2ccc(F)cc2)cc1,-14.9
